HT1080NT lethal: kills 2HG-producing HT-1080-NT fibrosarcoma cells | HT-1080-NT fibrosarcoma viability, CellTiter-Glo ATP luminescence, 48 h | Potency, µM (doses to about 46.1 µM), inactives show at the highest dose activity, negative = less viability, most hits filed as cytotoxic | actives 1.6% (n = 360,000) | AID 686970;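 note: NT is the 2HG producing partner of a matched IDH1 knockdown line; potency is the fitted concentration of half-maximal effect; 0% = DMSO-treated cells and -100% = media-only wells without cells; nearly all actives have a fitted effect of over 55% in size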
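Toxicity toward the 2HG-producing NT line was scored as %Activity, normalised to DMSO and no-cell wells, from CellTiter-Glo luminescence after 48 hours' treatment.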
ELG1 repair inh: blocks ELG1-dependent DNA repair in HEK293T cells. actives 2.3% (n = 330,000). AID 504467. HEK293T ELG1-luciferase reporter, luminescence, 16 h; DNA damage induced by 5-fluorouridine. Potency, µM (top dose mostly 46.1 µM), inactives show top-dose activity change, negative = inhibition, actives largely listed as inhibitors; note: potency is the fitted concentration of half-maximal effect; nearly all actives have a fitted effect of over 55% in size
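Luminescence from the luciferase reporter, measured 30 min after ONE-Glo reagent at room temperature, was the read-out. Beforehand, 2,000 cells per well were exposed for 16 hr at 37 °C to 5-fluorouridine together with compound or vehicle.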
HT1080 IDH1KD tx: kills HT-1080 cells with IDH1 knockdown. HT-1080 IDH1 knockdown viability, ATP luminescence, 48 h. Potency, µM (series often up to 46.1 µM), inactives show top-dose activity, negative = toxicity, usual class: cytotoxic. actives 2% (n = 360,000);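 note: potency is the fitted concentration of half-maximal effect; 0% = DMSO wells and -100% = cell-free medium wells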
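% activity derives from luminescence (CellTiter-Glo), normalised to DMSO and no-cell wells. HT-1080-IDH1KD cells, 750/well, had 48 h compound exposure at 37 °C.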
IL-1B inflam inh: inhibitors of inflammasome signaling (IL-1 beta secretion) | THP-1 LPS/ATP IL-1B secretion, AlphaLISA, 16 h; hits give low values | activity change, % at 57.5 µM | actives 4.7% (n = 360,000) | AID 743279; in the data active = activity change below about -50%; inconclusive = mostly about -30% to -49%
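THP-1 cells pretreated 1 hr with compounds (up to 57.5 uM final), then stimulated with LPS (250 ng/mL final) plus ATP (1.25 mM final); secreted IL-1B measured by AlphaLISA after 16 hr, decreased signal indicating inhibition.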
DT40 TDP1 CPT: DT40-hTDP1 cell growth loss with CPT. chicken DT40 Tdp1-/-;hTDP1 cells + 20 nM CPT, ATP luminescence, 48 h. Potency, µM (top dose mostly 46.2 µM), inactives show at the highest dose activity change, negative = growth inhibition, most hits filed as inhibitors. actives 12% (n = 420,000). AID 686979; note: potency is the fitted concentration of half-maximal effect; nearly all actives have a fitted effect of over 55% in size
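Chicken DT40 Tdp1-/- cells complemented with human TDP1, 400 cells/well, exposed to compounds plus 20 nM camptothecin for at least 48 h at 37 C; viability read as ATP content by CellTiter-Glo luminescence.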
TDP1 cell noCPT: qHTS for Inhibitors of human tyrosyl-DNA phosphodiesterase 1 (TDP1): qHTS in cells in absence of CPT | Potency, µM (series often up to 46.2 µM), for inactives: at the highest dose activity change, negative = growth inhibition, most hits filed as inhibitors | actives 15% (n = 420,000) | AID 686978, 2013 | DT40 Tdp1-/- hTDP1 cells, no CPT, ATP luminescence, 48 h; note: potency is the fitted concentration of half-maximal effect; nearly all actives have a fitted effect of over 55% in size
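Growth kinetics read by CellTiter-Glo luminescence after ≥48 hr at 37 °C. Cells: DT40 Tdp1-/- stably carrying human TDP1, 400 per well, compound exposure in the absence of CPT (DMSO vehicle).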
Numbers without * were called inactive; i = inactive; ? = inconclusive; / = no result shown; ! = not confirmed by another sample. Hits are enriched below; roughly 19% of the tested compounds scored in any of these assays. Unless noted, calls come from the whole dose curve; as a rule, active = well fitted curve in the direction sought with a large enough effect; inconclusive = small, poorly fitted or top-dose-only effect, or another doubt; inactive = no such curve, though single readings can be large; an effect the other way counts as inactive or inconclusive. Unless noted, % is set by controls: 0 for no effect and ±100 for the full control effect.

SMILES | HT1080NT lethal | ELG1 repair inh | HT1080 IDH1KD tx | IL-1B inflam inh | DT40 TDP1 CPT | TDP1 cell noCPT
CCOc1ccccc1C(=O)NCc1ccc2c(c1)OCO2 | 1% | 1% | 4% | 3 | -29% | -23%
COc1ccc(CNC(=O)c2ccc(-n3cncn3)c3ccoc23)cc1OC | -21% | / | 4% | 8 | 0% | ?
Cc1ccc(CNC(=O)C2CCCN(c3nn4c(=O)cc(C)nc4s3)C2)cc1 (stereo unspecified) | 8% | -4% | 5% | -12 | 10% | ?
COc1ccc(C(CNC(=O)c2cccc(S(=O)(=O)Nc3ccc(F)cc3)c2)N(C)C)cc1 (stereo unspecified) | -9% | -9% | -10% | -11 | ? | ?
C(=NNc1ccc2ccccc2n1)c1ccccn1 | 18µM* | / | 7.3µM* | 53 | 1.6µM* | 1µM*
CSc1cccc(NC(=O)/C=C/c2ccc(Cl)cc2)c1 | ? | ? | ? | -72* | ? | ?
CN(C)c1ccc([C@@H]2[C@@H]([N+](=O)[O-])[C@H]3C=Cc4ccccc4N3[C@H]2C(=O)c2ccc(Cl)cc2)cc1 | -8% | ? | -8% | ? | 6.5µM* | 7.3µM*
Cc1ccc(NC(=S)/N=C(\N)Nc2nc(C)c3cc(C)c(C)cc3n2)cc1C | 6% | ? | -4% | -14 | ? | ?
COCCNC(=S)NNC(=O)c1cc(C2CC2)nc2ccccc12 | 3% | 3% | 2% | 18 | -3% | 3%
CCC1CN(C(=O)N2CCC(C(=O)Nc3ccccc3F)CC2)c2ccccc2O1 (stereo unspecified) | -3% | 0% | -1% | 0 | ? | 23µM*!
CCCCOC(=O)c1c(C)oc2c1cc(NS(=O)(=O)c1cc(OC)ccc1OC)c1ccccc12 | / | / | / | / | ? | 21µM*
CC1CCN(CCOCCOc2ccccc2-c2ccccc2)CC1 | -12% | -18% | ? | ? | 23µM* | ?
CCc1ccccc1NC(=O)C(C)n1nc(-c2ccc(C)c(C)c2)ccc1=O (stereo unspecified) | / | / | / | / | 23µM* | ?
CC(C(=O)Nc1ccc(N2CCOCC2)cc1)N1C(=O)NC(C)(C)C1=O (stereo unspecified) | 0% | 24% | 2% | -1 | -2% | -1%
O=C(CCc1nc(-c2ccccc2Cl)no1)Nc1cccnc1 | 0% | ? | -3% | 28 | 21µM* | ?
O=S(=O)(Nc1nc2ccccc2nc1Nc1cccc(S(=O)(=O)N2CCCCC2)c1)c1ccccc1 | 6.5µM* | ? | ? | -27 | 6.5µM* | 5.8µM*
COc1ccc(C(=O)Nc2ccc3c(c2)CCCN3S(=O)(=O)c2ccc(C)cc2)cc1 | / | / | / | / | 21µM* | 13µM*
CC1(C)Cc2c(sc(NC(=O)c3ccc(C(=O)c4ccccc4)cc3)c2C#N)C(C)(C)N1 | -13% | ? | -17% | i | -3% | -17%
C=CCN(c1ccccc1)S(=O)(=O)c1cccc(C(=O)Nc2nc3ccccc3[nH]2)c1 | -20% | 23µM* | -21% | -20 | 21µM* | 13µM*
COCC(C)n1c(C)cc(C(=O)COC(=O)c2oc3ccccc3c2C)c1C (stereo unspecified) | -17% | ? | -17% | -4 | ? | ?
O=C(CCN1C(=O)c2ccccc2S1(=O)=O)N1CCN(c2cccc(Cl)c2)CC1 | -17% | -12% | -6% | 1 | ? | 16µM*
O=C(N/N=C/c1ccc2c(c1)OCO2)/C(=C/c1ccc2c(c1)OCO2)NC(=O)c1ccccc1 | 2% | -10% | -5% | ? | ? | ?
COc1ccc(C(=O)NCC2Cc3cc(F)cc(-c4cncnc4)c3O2)cc1 (stereo unspecified) | / | / | / | / | -13% | -30%
CCC(/C=C1\Sc2ccc(OC)cc2N1CC)=C\c1sc2ccc(OC)cc2[n+]1CCCS(=O)(=O)[O-] | -11% | ? | -7% | ? | 3.3µM* | 1.8µM*
O=C(NCc1ccc(F)cc1)c1ccc(NC(=O)N2CC3CCCN3c3ccccc32)cc1 (stereo unspecified) | / | / | / | / | 16µM* | 12µM*
SMILES | HT1080NT lethal | ELG1 repair inh | HT1080 IDH1KD tx | IL-1B inflam inh | DT40 TDP1 CPT | TDP1 cell noCPT
O=C(c1cn(-c2ccccc2)nc1-c1cccs1)N1CCN(c2ccccc2)CC1 | ? | 6% | 7.1µM* | 10 | 7.3µM* | 7.3µM*
O=C(/C=C\c1ccc2c(c1)OCO2)NC1CC(=O)N(c2ccc(F)cc2)C1 (stereo unspecified) | / | / | / | / | -28% | -23%
CCn1cc(C(=O)N(C)c2cc(C)ccc2OC)c2cc(OC)c(OC)cc2c1=O | -1% | ? | 0% | ? | -17% | -11%
CN(C)CCNC(=O)Cc1ccc(NC(=O)N2CCCCc3ccccc32)cc1 | / | / | / | / | -9% | -9%
COC(=O)C[C@@H]1C=C[C@H](NC(=O)c2cnccn2)[C@@H](CO)O1 | 15% | / | 25% | 20 | -2% | 5%
COc1ccc(-c2coc3c(C(=O)NCC4CC4)cccc23)c(C)c1 | ? | / | ? | 0 | 6.5µM* | 26µM*
O=C(OCC(=O)N1CCN(C(=O)c2ccco2)CC1)c1cncc(Br)c1 | 6% | 3% | 4% | 7 | -4% | 25%
COC(=O)c1ccc(Sc2ccc(C)cc2)c(N)c1 | 13% | ? | 5% | -9 | ? | -24%
COc1ccccc1C(=O)Nc1ccccc1C(=O)OCc1cc(=O)n2ccsc2n1 | / | / | / | / | -17% | -7%
O=C(CSCc1c(Cl)cccc1Cl)Nc1ccc2c(c1)OCO2 | -2% | -6% | 4% | -22 | ? | 18µM*
COc1ccc(CC(=O)N/N=C(/C)CC(=O)N(C)c2ccccc2)cc1 | 2% | 13% | 0% | 4 | 11% | -22%
Cc1ccccc1CSc1ncc(Cl)c(C(=O)NCc2ccccc2)n1 | / | / | / | / | -28% | -29%
NC(=S)N/N=C/c1coc2ccc(F)cc2c1=O | 2% | 5% | -7% | 1 | 0% | 0%

Source: PubChem (National Center for Advancing Translational Sciences (NCATS))
